According to PubChem BioAssay (NCATS):
Values joined by “and” are separate entries in the source; they are usually repeats but may differ in a detail not shown here. Equal entries are not always repeated. Records with an inconclusive call do not appear. Where a call stands in place of a potency, no number is given. A number with no mark means an inactive call. Active and inactive are the calls of the source. The call rests on the fitted dose curve.

Assay: Cytotoxicity counterscreen for inhibitors of SARS-CoV-2 cell entry (AID 1645845); further: nearly all actives have a fitted effect of over 50% in size
Settings: cell viability (SARS-CoV-2 entry assay cells); series mostly up to 57.1 µM; activity change, negative = cytotoxicity: at the top concentration
Procedure, shortened: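 After a 15 min room-temperature ATPLite 1step step, luminescence reflected ATP remaining in HEK293-ACE2 cells exposed to compound for 1 h plus 48 h at 37 C, with percent activity set by cell and no-cell controls.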

SMILES	activity change, negative = cytotoxicity	outcome	Potency
O=C(O)CCC(=O)O	-0.558%		
Clc1cccc(Cl)c1NC1=NCCN1		inactive	
CC(C)(O/N=C(\C(=O)N[C@@H]1C(=O)N2C(C(=O)[O-])=C(C[n+]3ccccc3)CS[C@H]12)c1csc(N)n1)C(=O)O		inactive [at 27.1 µM]	
CNNCc1ccc(C(=O)NC(C)C)cc1			inactive
O=C(OOC(=O)c1ccccc1)c1ccccc1		inactive	
O=C1[C@@H]2[C@H]3CC[C@H](C3)[C@@H]2C(=O)N1CCCCN1CCN(c2ncccn2)CC1		inactive	
Cc1cc(O)c2c(O)c3c(O)cccc3cc2c1	-3.4%		
CCC(=O)c1c(O)cc(O)cc1O		inactive	
Clc1cccc(C(c2ccc3nc[nH]c3c2)n2ccnc2)c1 (stereo not drawn)		inactive	
COC(=O)CCCCC(CCSS/C(CCO)=C(\C)N(C=O)Cc1cnc(C)nc1N)SC(C)=O (stereo not drawn)	4.2%		
Cc1cc(O)cc(C)c1Cl		inactive	
CCN1CCN(C(=O)N[C@@H](C(=O)N[C@@H]2C(=O)N3[C@@H]2SC(C)(C)[C@H]3C(=O)O)c2ccccc2)C(=O)C1=O		inactive	
C[N+](C)(C)CCOC(N)=O		inactive	
CCn1cc(C(=O)O)c(=O)c2cnc(N3CCNCC3)nc21	-3.69%		
C[C@@H](O)[C@H]1C(=O)N2C(C(=O)O)=C(SCCN=CN)C[C@H]12		inactive	
Nc1ccn(C[C@@H](CO)OCP(=O)(O)O)c(=O)n1	2.99% [at 0.702 µM] and 4.32% [at 11.3 µM]		
OC[C@H]1O[C@H](O[C@]2(CCl)O[C@H](CCl)[C@@H](O)[C@@H]2O)[C@H](O)[C@@H](O)[C@H]1Cl		inactive	
NC(=O)N1c2ccccc2C=Cc2ccccc21		inactive	
Nc1ccc(S(=O)(=O)c2ccc(N)cc2)cc1		inactive	

SMILES	activity change, negative = cytotoxicity	outcome	Potency
C=CC(N)CCC(=O)O (stereo not drawn)		inactive [at 27.1 µM]	
C[C@@H]1CN(c2c(F)c(F)c3c(=O)c(C(=O)O)cn(C4CC4)c3c2F)C[C@H](C)N1	3.07% [at 27.1 µM]		
COC(=O)C1=C(C)NC(C)=C(C(=O)OCCc2ccc(N3CCN(C(c4ccccc4)c4ccccc4)CC3)cc2)C1c1cccc([N+](=O)[O-])c1 (stereo not drawn)	-1.38%		
Cc1oc(=O)oc1COC(=O)[C@@H]1N2C(=O)[C@@H](NC(=O)[C@H](N)c3ccccc3)[C@H]2SC1(C)C		inactive	
CC[N+](C)(CC)CCOC(=O)C1c2ccccc2Oc2ccccc21	-2.62%		
C[C@H](CS)C(=O)N1CCC[C@H]1C(=O)O	2.16%		
CC(C(=O)O)c1ccc2c(c1)CC(=O)c1ccccc1S2 (stereo not drawn)			inactive
Cc1c(F)c(N2CCNC(C)C2)cc2c1c(=O)c(C(=O)O)cn2C1CC1 (stereo not drawn)	-0.217%		
CCCCCCCCCCCC(=O)[O][Sn]([CH2]CCC)([CH2]CCC)[O]C(=O)CCCCCCCCCCC		inactive	
Cc1c(C(=O)O)c(O)cc2c1C(=O)c1c(O)c([C@@H]3O[C@H](CO)[C@@H](O)[C@H](O)[C@H]3O)c(O)c(O)c1C2=O		inactive	
COc1ccc(C(=O)c2ccccc2O)c(O)c1		inactive	
O=C(CCBr)N1CCN(C(=O)CCBr)CC1		inactive	
O=c1c(-c2ccc(O)cc2)coc2cc(O)cc(O)c12			inactive
O=C(O)C[C@H](O)C[C@H](O)/C=C/c1c(C2CC2)nc2ccccc2c1-c1ccc(F)cc1	-29.8%		
CCCCC(O)/C=C(C)/C=C/C=C/C(=O)N1CCCC1=O (stereo not drawn)	2.27%		
Nc1ncnc2nc[nH]c12	2.72%		
COc1cc2c3cc1Oc1cc(ccc1O)C[C@@H]1c4c(cc(OC)c(O)c4Oc4ccc(cc4)C[C@@H]3N(C)CC2)CC[N+]1(C)C	-16.3%		
CC(=O)N(CC(O)CO)c1c(I)c(C(=O)NCC(O)CO)c(I)c(C(=O)NCC(O)CO)c1I (stereo not drawn)		inactive	
O=c1cc[nH]c(=O)[nH]1		inactive	
